Reference: PubChem BioAssay (Tox21)
Where “and” joins values, the source holds several entries; their conditions need not be identical. Identical values can stand only once. Values without a mark were called inactive. Inconclusive results are not listed. Where a call stands in place of a potency, no number is given. Calls of active or inactive are those of the source. Unless noted, calls follow the shape of the dose curve; as a rule, active = well fitted curve in the direction sought with a large enough effect in the repeat runs; inconclusive = weak or mixed curves; inactive = no such curve, though single readings can be large; an effect the other way counts as inactive or inconclusive.

Assays:
[1] = A CellTox Green Cytotoxicity Assay to monitor cytotoxicity in HepG2 cells - 0 hour (AID 1224882); also: nearly all actives have a fitted effect of over 35% in size; also: potency is read from the fitted curve at half-maximal effect
Outline: (§1)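 First, HepG2 cells (600/well) mixed with reagent were plated; second, after 5 h at 37 C they received compounds via pintool; third, fluorescence was measured at 0 h through 40 h at 8 h intervals.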

[2] = A CellTox Green Cytotoxicity Assay to monitor cytotoxicity in HepG2 cells - 32 hour (AID 1224883); also: nearly all actives have a fitted effect of over 50% in size; also: potency is read from the fitted curve at half-maximal effect
Outline: as §1

[3] = A CellTox Green Cytotoxicity Assay to monitor cytotoxicity in HEK293 cells - 8 hour (AID 1224884); also: nearly all actives have a fitted effect of over 35% in size; also: potency is read from the fitted curve at half-maximal effect
Outline: (§2)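 Dead-cell fluorescence measured kinetically: asymmetric cyanine dye, HEK293, 600 cells/well, 5 h settle, 23 nL cpd/DMSO, 37 C, reads 0–40 h every 8 h.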

[4] = qHTS RealTime-Glo MT Cell Viability Assay in HEK293 cells - 24 hour (AID 1224886); also: nearly all actives have a fitted effect of over 50% in size; also: potency is read from the fitted curve at half-maximal effect
Outline: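 Quantitative high-throughput screen of the Tox21 10K library in HEK293: cells and RealTime-Glo reagents plated together, compound added at 5 h, luminescence monitored through 40 h at 37 C.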

[5] = qHTS RealTime-Glo MT Cell Viability Assay in HepG2 cells - 0 hour (AID 1224889); also: nearly all actives have a fitted effect of over 50% in size
Outline: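 Compound treatment began 5 h after plating HepG2 cells (600/well) with NanoLuc luciferase and prosubstrate. Plates stayed at 37 C for 40 h; luminescence was captured at six time points, 0 h through 40 h.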

[6] = target: Estrogen receptor (Homo sapiens) (UniProt P03372); experiment: qHTS assay to identify small molecule antagonists of the estrogen receptor alpha (ER-alpha) signaling pathway using the BG1 cell line in the presence of 0.1 nM 17-beta-estradiol (AID 1259244); also: nearly all actives have a fitted effect of over 50% in size; also: potency is read from the fitted curve at half-maximal effect
Outline: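 Reporter is a stably transfected luciferase under four estrogen responsive elements in VM7Luc4E2 cells expressing native full-length ER-alpha; inhibition of 0.1 nM (final) 17beta-estradiol-driven signal over 22 h is read by luminescence.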

[7] = qHTS assay to identify small molecule HDAC inhibitors - cell viability counter screen (AID 1259365)
Outline: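 Measured quantity is CellTiter-Glo luminescence from wild-type HCT-116 cells after compound incubation of 2hr at 37C, 5% CO2; reagent developed 30min at room temperature.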

[8] = qHTS assay to identify small molecule agonists of the sonic hedgehog signaling (Shh) pathway - cell viability counter screen (AID 1259366); also: nearly all actives have a fitted effect of over 50% in size; also: potency is read from the fitted curve at half-maximal effect
Outline: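 In quantitative high-throughput format, 3T3 Gli1-Luc cells were exposed to compounds for 24hr and multiplexed for viability using CellTiter-Fluor, incubated 1hr at 37C before the fluorescence read.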

[9] = qHTS assay to identify small molecule antagonists of the sonic hedgehog signaling (Shh) pathway - cell viability counter screen (AID 1259367); also: nearly all actives have a fitted effect of over 55% in size; also: potency is read from the fitted curve at half-maximal effect
Outline: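 Conditioned medium drove Shh signaling in 3T3 Gli1-Luc cells exposed to compounds at 37C and 5% CO2. Viability was determined from CellTiter-Fluor fluorescence, with reagent incubated 1 hr after 23 hr of treatment.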

[10] = qHTS assay to identify small molecule agonists of the sonic hedgehog signaling (Shh) pathway (AID 1259368; calls by dose curve;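 also: NIH/3T3-derived 3T3Gli1-Luc cells carrying a stable Gli1-driven firefly luciferase reporter; series mostly up to about 92 µM; nearly all actives have a fitted effect of over 15% in size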)
Outline: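 Quantitative high-throughput format using a Gli1-driven firefly luciferase reporter line derived from NIH/3T3 cells. After a 24 hr compound treatment at 37 C and 5% CO2, luminescence reported Gli1 response element activity.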

[11] = qHTS assay to identify small molecule antagonists of the sonic hedgehog signaling (Shh) pathway (AID 1259369; calls by dose curve; also: nearly all actives have a fitted effect of over 45% in size; also: potency is read from the fitted curve at half-maximal effect)
Outline: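 Stable Gli1-Luc reporter NIH/3T3 clone; quantitative HTS in stimulated mode with conditioned medium. Luminescence measured after 24hr compound treatment at 37 C.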

[12] = A CellTox Green Cytotoxicity Assay to monitor cytotoxicity in HEK293 cells - 16 hour (AID 1224888); also: nearly all actives have a fitted effect of over 35% in size; also: potency is read from the fitted curve at half-maximal effect
Outline: as §2

[13] = qHTS assay to identify small molecule antagonists of the androgen receptor (AR) signaling pathway using the MDA cell line in the presence of 0.5 nM R1881 - cell viability counter screen (AID 1259242); also: nearly all actives have a fitted effect of over 45% in size; also: potency is read from the fitted curve at half-maximal effect
Outline: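 qHTS format. MDA-kb2 (MMTV-luc, AR/GR responsive) + cpd + 0.5 nM R1881 final, 16 hr 37C/0% CO2 → CellTiter-Fluor 30 min → fluorescence intensity.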

[14] = qHTS assay to identify small molecule phospholipidosis (PLD) inducers (AID 1259344; active = well fitted curve in the direction sought with a large enough effect; an effect the other way counts as inactive or inconclusive)
Outline: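 After 4 h attachment on collagen I, HepG2 cells were dosed with compound alongside LipidTOX Red, kept 24 h at 37 C, fixed, and imaged for lamellar phospholipid pits.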

[15] = qHTS assay to identify small molecule HDAC inhibitors (AID 1259364);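 also: wild-type HCT-116 cells with endogenous class I/II HDAC activity; top concentration of the series differs between compounds; nearly all actives have a fitted effect of over 45% in size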
Outline: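 Quantitative high-throughput format: overnight-seeded HCT-116 cells got compounds for 2 hr at 37C; HDAC-Glo I/II reagent added, 30 min RT, luminescence measured.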

[16] = qHTS RealTime-Glo MT Cell Viability Assay in HEK293 cells - 8 hour (AID 1224887); also: nearly all actives have a fitted effect of over 50% in size; also: potency is read from the fitted curve at half-maximal effect
Outline: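 600 HEK293 cells per well, dispensed already mixed with RealTime-Glo MT reagents. Compound dosing came 5 h later. The same wells were read for luminescence at 0, 8, 16, 24, 32 and 40 h of exposure at 37 C.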

[17] = A CellTox Green Cytotoxicity Assay to monitor cytotoxicity in HepG2 cells - 8 hour (AID 1224890); also: nearly all actives have a fitted effect of over 45% in size; also: potency is read from the fitted curve at half-maximal effect
Outline: as §1

[18] = qHTS assay to identify small molecule antagonists of the estrogen receptor alpha (ER-alpha) signaling pathway using the BG1 cell line in the presence of 0.1 nM 17-beta-estradiol - cell viability counter screen (AID 1259241); also: nearly all actives have a fitted effect of over 40% in size
Outline: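 In this screen, hormone-deprived VM7Luc4E2 cells were seeded at 4,000 per well, dosed with compound and 0.1 nM estradiol final, and incubated 22 hr at 37C and 5% CO2; fluorogenic live-cell protease signal reported viability.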

[19] = target: Androgen receptor (Homo sapiens) (UniProt P10275); experiment: qHTS assay to identify small molecule antagonists of the androgen receptor (AR) signaling pathway using the MDA cell line in the presence of 0.5 nM R1881 (AID 1259243)
Outline: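 Antagonist mode quantitative HTS in MDA-kb2 MMTV-luciferase cells, agonist R1881 at 0.5 nM final, 16 hr exposure at 37C and 0% CO2, luminescent detection.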

Chain of Estrogen receptor (Homo sapiens) (P03372 whole entry, looked up): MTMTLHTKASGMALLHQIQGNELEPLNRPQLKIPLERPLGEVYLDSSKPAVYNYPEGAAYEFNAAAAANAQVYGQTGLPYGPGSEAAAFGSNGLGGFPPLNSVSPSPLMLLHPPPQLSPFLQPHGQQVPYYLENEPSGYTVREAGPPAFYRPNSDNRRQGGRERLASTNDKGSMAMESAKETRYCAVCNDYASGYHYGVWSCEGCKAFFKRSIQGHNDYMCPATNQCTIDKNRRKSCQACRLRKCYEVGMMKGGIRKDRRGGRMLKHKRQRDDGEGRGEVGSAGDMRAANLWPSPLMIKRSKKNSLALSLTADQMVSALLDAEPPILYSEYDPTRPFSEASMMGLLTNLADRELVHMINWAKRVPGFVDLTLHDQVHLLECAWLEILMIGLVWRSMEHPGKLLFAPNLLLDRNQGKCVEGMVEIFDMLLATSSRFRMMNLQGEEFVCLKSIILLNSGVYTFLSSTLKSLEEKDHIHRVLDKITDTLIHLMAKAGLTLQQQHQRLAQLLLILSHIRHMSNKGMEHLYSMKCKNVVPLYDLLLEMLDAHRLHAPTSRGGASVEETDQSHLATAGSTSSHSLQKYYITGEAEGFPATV
Chain of Androgen receptor (Homo sapiens) (P10275 whole entry, looked up): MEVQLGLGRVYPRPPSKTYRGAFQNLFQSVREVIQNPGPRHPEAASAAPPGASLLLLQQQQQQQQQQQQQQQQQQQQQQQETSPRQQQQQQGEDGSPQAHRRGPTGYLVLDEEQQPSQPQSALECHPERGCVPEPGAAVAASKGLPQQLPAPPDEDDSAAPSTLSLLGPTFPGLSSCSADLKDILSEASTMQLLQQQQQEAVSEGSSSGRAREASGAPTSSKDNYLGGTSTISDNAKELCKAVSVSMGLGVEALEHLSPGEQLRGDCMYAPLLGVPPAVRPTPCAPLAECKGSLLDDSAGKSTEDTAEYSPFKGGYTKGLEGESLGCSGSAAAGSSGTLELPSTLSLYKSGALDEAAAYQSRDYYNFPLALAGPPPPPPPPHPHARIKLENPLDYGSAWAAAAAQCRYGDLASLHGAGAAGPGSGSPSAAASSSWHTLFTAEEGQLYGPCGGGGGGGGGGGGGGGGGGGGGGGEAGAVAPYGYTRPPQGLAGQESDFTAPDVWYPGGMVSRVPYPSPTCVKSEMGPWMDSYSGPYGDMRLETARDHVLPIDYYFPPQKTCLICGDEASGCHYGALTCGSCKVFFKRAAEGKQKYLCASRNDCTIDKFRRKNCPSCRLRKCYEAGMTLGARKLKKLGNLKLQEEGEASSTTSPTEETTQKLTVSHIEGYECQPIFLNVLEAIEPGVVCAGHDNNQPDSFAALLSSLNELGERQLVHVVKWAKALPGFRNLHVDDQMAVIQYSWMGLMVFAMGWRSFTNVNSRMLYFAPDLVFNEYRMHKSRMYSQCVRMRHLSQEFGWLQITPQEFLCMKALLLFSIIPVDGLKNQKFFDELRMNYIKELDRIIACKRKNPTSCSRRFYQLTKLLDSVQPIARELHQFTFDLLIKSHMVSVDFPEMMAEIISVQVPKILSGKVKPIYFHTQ

Row | Compound | Potency [1] | Potency [2] | Potency [3] | Potency [4] | Potency [5] | Potency [6] | Potency [7] | Potency [8] | Potency [9] | outcome [10] | Potency [11] | Potency [12] | Potency [13] | Potency [14] | Potency [15] | Potency [16] | Potency [17] | Potency [18] | Potency [19]
1 | OCc1cc(C(O)CNCCCCCCOCCCCc2ccccc2)ccc1O (stereo unspecified) | inactive | 23.9 µM (active) | inactive | 19 µM (active) | inactive | inactive | inactive | 3.76 µM (active) | 4.73 µM (active) | inactive | 6.68 µM (active) | – | – | – | – | – | – | – | –
2 | CCN(CC)CCOC(=O)C(c1ccccc1)C1CCCCC1 (stereo unspecified) | inactive | 23.9 µM (active) | inactive | – | inactive | inactive | inactive | – | – | inactive | 15 µM (active) | inactive | inactive | inactive | inactive | – | – | – | –
3 | C=C1[C@H]2CC[C@@H]3[C@H]2C(C)(C)CCC[C@]13C | inactive | inactive | inactive | inactive | inactive | inactive | inactive | inactive | inactive | inactive | inactive | – | inactive | – | inactive | inactive | inactive | – | –
4 | C=CC(=O)OCCOCCOCCOCCOC(=O)C=C | inactive | 39.1 µM (active) and 13.7 µM (active) | inactive | 34.8 µM (active) and 30.6 µM (active) | inactive | 54.8 µM (active) | inactive | 27.4 µM (active) and 21.5 µM (active) | – | inactive | 3.08 µM (active) and 6.06 µM (active) | inactive | – | – | inactive | – | – | – | –
5 | CC[N+]1(CC)CCC(=C(c2ccccc2)c2ccccc2)C1C (stereo unspecified) | inactive | inactive | inactive | – | inactive | – | inactive | inactive | – | inactive | – | inactive | inactive | – | inactive | inactive | inactive | inactive | –
6 | Cc1ccccc1S(=O)(=O)O | inactive | inactive | inactive | inactive | inactive | – | inactive | inactive | – | inactive | – | inactive | inactive | – | inactive | inactive | – | inactive | –
7 | C[Si](C)(CCCN)O[Si](C)(C)CCCN | inactive | inactive | inactive | inactive | inactive | inactive | inactive | inactive | inactive | inactive | – | inactive | inactive | – | inactive | inactive | – | inactive | –
8 | OC(CN1CCC(Cc2ccc(F)cc2)CC1)c1ccc(Cl)cc1 (stereo unspecified) | inactive | 23.9 µM (active) | inactive | 9.52 µM (active) | inactive | – | inactive | inactive | inactive | inactive | 23.7 µM (active) | – | – | inactive | inactive | 16.9 µM (active) | – | inactive | 29.8 µM (active)
9 | CCC(=O)O[C@]1(C(=O)CCl)[C@@H](C)C[C@H]2[C@@H]3CCC4=CC(=O)C=C[C@]4(C)[C@@]3(F)[C@@H](O)C[C@@]21C | inactive | inactive | inactive | – | inactive | inactive | inactive | inactive | inactive | inactive | inactive | – | inactive | – | inactive | inactive | inactive | inactive | –
10 | Clc1ccc2c(c1)CCc1cccnc1C2=C1CCNCC1 | inactive | 23.9 µM (active) | inactive | – | inactive | inactive | inactive | 11.9 µM (active) | – | inactive | 1.68 µM (active) | inactive | inactive | – | inactive | inactive | inactive | – | –
11 | Cc1oc2c(NC(=O)c3c(Cl)cccc3Cl)cccc2c1C(C)(C)O | inactive | 49 µM (active) | inactive | – | inactive | 13.7 µM (active) | inactive | inactive | inactive | inactive | 8.63 µM (active) | inactive | – | – | inactive | inactive | inactive | – | –
12 | CC(C)OC(=O)C(C)N(C(=O)c1ccccc1)c1ccc(F)c(Cl)c1 (stereo unspecified) | inactive | inactive | inactive | inactive | inactive | – | inactive | inactive | inactive | inactive | – | – | inactive | – | inactive | inactive | – | inactive | –
13 | CCOc1ccc(N)c([N+](=O)[O-])c1 | inactive | inactive | inactive | – | inactive | inactive | inactive | inactive | inactive | inactive | inactive | inactive | inactive | – | inactive | – | inactive | inactive | –
14 | CCCCCCCN | inactive | inactive | inactive | inactive | inactive | inactive | inactive | inactive | inactive | inactive | inactive | inactive | inactive | – | inactive | inactive | – | – | –
15 | COc1cc(Cl)ccc1Oc1ccc(Cl)cc1Cl | inactive | inactive | inactive | – | inactive | inactive | inactive | inactive | inactive | inactive | – | inactive | inactive | – | inactive | inactive | – | inactive | –
16 | O=S(=O)(Oc1ccc(Cl)cc1)c1ccccc1 | inactive | inactive | inactive | – | inactive | inactive | inactive | inactive | inactive | inactive | inactive | – | inactive | – | – | – | inactive | inactive | –
17 | CCN(CC)c1ccc2c(-c3ccccc3C(=O)O)c3ccc(=[N+](CC)CC)cc-3oc2c1 | 21.9 µM (active) | 24.5 µM (active) | 24.5 µM (active) | 24.5 µM (active) | – | – | – | 4.33 µM (active) | 3.44 µM (active) | inactive | 34.4 µM (active) | 24.5 µM (active) | 10.9 µM (active) | – | inactive | – | 24.5 µM (active) | – | –
